Compound activity as filed in PubChem BioAssay.
Mot1-301 SUMO – inhibitors of SUMOylation pathway: yeast Mot1-301 growth rescue; S. cerevisiae Mot1-301 growth rescue, ATP luminescence, 38.5C; percent above DMSO median, 100 means doubled; growth rescue, % at 18.8 µM; 1% of 320,000 active;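 active = every valid replicate shows activation above 250% relative to neutral control wells; inactive = the rest, any valid replicate at or below 250%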;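 note: OY570 slx delta 5 strain wells were the positive control but not used for scaling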
ALR H2O2 inh – blocks human ALR sulfhydryl oxidase activity | P55789 | purified ALR, DTT oxidation, H2O2 HRP-luminol luminescence | inhibition, % (no concentration beside the values) | 3.8% of 290,000 active;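 active = mean replicate inhibition above about 79%, with every replicate also reaching it, limit read from the data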
Casp6 inh – inhibitors of human caspase-6. P55212. purified caspase-6, Z-VEID-R110 cleavage fluorescence. inhibition, % at 12.5 µM. 0.53% of 350,000 active;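 active = mean inhibition across replicates at least about 35%, with every replicate also reaching that limit, limit read from the data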;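 note: 0% = median of neutral control wells and 100% = no fluorescence left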
Glyco luc inh – blocks N-linked glycosylation in D54 reporter cells | D54 ERlucT glycosylation luciferase reporter, 24 h; percent of 100 nM tunicamycin response | reporter increase, % at 12.5 µM | 0.23% of 360,000 active | AID 588692;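 active = mean luciferase reporter signal, scaled so untreated is 0 and the glycosylation-blocking control 100, at or above a set limit in every replicate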;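 note: luciferase carries N-glycosylation sites so blocking glycosylation raises the light; 0% = median of neutral control wells and 100% = median of 100 nM tunicamycin wells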
CDK5 inh – blocks human CDK5/p35 kinase activity. Q00535+Q15078. Recombinant CDK5/p35, ADP-Glo luminescence, 60 min. inhibition, % at 10 µM. 0.01% of 330,000 active. AID 488839;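 active = highest replicate inhibition of at least 50% and at least 75% of replicates reaching 50%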;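 note: plate controls were DMSO neutral control for no effect and GW8510 at 10 µM for full effect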
NSD2 inh – inhibitors of human histone methyltransferase NSD2; NSD2 peptide methylation, AlphaScreen, 120 min; inhibition, % at 12.5 µM; 0.54% of 310,000 active; in the data active = inhibition above about 50%
Target sequence (O96028 whole entry, looked up): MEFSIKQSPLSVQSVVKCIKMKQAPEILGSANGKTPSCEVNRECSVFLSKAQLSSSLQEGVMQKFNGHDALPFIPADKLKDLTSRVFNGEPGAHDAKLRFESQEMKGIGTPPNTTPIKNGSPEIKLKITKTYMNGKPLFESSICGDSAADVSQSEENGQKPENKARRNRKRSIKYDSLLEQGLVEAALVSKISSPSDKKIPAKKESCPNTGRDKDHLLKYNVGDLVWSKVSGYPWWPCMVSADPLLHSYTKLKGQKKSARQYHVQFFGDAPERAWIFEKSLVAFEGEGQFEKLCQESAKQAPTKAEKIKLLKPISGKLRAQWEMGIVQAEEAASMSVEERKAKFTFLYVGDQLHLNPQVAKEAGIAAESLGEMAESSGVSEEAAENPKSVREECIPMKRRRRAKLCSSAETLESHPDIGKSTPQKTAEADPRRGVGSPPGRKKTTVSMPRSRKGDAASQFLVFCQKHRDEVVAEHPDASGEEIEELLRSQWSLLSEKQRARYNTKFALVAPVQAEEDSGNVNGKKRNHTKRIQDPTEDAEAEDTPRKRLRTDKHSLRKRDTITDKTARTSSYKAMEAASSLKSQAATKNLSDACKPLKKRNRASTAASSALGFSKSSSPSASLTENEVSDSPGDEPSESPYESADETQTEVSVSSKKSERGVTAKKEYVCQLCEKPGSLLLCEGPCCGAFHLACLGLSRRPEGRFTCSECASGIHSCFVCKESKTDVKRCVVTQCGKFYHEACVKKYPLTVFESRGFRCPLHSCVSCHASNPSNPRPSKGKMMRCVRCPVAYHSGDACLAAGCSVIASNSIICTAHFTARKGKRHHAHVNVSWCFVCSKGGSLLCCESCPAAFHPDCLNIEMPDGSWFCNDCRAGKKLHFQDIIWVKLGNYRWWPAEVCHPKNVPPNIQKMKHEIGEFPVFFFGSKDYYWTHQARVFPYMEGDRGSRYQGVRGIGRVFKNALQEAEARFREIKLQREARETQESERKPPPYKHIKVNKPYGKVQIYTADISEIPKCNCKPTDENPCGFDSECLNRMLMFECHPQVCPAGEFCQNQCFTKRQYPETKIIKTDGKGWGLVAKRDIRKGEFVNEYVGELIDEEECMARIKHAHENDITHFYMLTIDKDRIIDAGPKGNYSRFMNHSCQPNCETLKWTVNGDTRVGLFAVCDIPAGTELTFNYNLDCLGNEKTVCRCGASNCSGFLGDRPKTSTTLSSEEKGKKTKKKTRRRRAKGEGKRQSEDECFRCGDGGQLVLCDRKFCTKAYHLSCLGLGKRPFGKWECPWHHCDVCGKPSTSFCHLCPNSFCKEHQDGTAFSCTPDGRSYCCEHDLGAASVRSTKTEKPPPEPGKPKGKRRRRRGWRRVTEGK
The depositor's hits bear a star; i = inactive; nt = not tested or not shown; ! = a repeat was not active. A selection: hits, their analogues and other compounds. The true share with any hit is near 3.9%.

SMILES	Mot1-301 SUMO	ALR H2O2 inh	Casp6 inh	Glyco luc inh	CDK5 inh	NSD2 inh
O=C(C[C@@H]1CC[C@H](NC(=O)C2CC2)[C@H](CO)O1)NCc1ccncc1	nt	nt	-3	nt	nt	nt
O=C(CSC1=NS(=O)(=O)c2ccccc21)Nc1ccccc1	1	99*	1	5	0	nt
O=C(C[n+]1cc(-c2ccccc2)n2c1CCC2)Nc1nc(-c2ccccc2)cs1	21	-10	nt	1	0	9
CCN1c2ccccc2N(C)C1(C)c1ccccc1 (centres undefined)	30	12	nt	0	1	63*
O=C(Nc1ccc(Cl)c(Cl)c1)Nc1ccccc1C(=O)O	-7	98*	nt	-16	-1	0
CC(C)(C)NC(=O)CSc1nc(Cc2ccccc2)nc2ccccc12	43	98*	1	-5	-1	-2
COc1cccc(CNc2nccs2)c1O	-14	88*	1	1	-1	-1
N#C[C@@H]1[C@@H](c2ccc(-c3ccccc3F)cc2)[C@H](CO)N1C(=O)c1ccccn1	nt	nt	0	nt	nt	nt
CCCNC(=O)C[C@H]1CC[C@@H]2[C@@H](COc3ccc(NC(=O)c4cccc(C(F)(F)F)c4)cc3C(=O)N2C)O1	nt	nt	0	nt	nt	nt
CCOC(=O)c1[nH]c2ccccc2c1NC(=O)c1cc(OC)c(OC)c(OC)c1	8	-3	nt	11	-1	1
COc1ccc(-n2c(-c3ccco3)n[nH]c2=S)cc1	250	95*	nt	2	1	4
CC1CC(=O)Nc2ccc([N+](=O)[O-])cc2N1C (centres undefined)	3	7	nt	3	4	1
Clc1ccc(-c2nnc(-c3ccccc3)c(N3CCSCC3)n2)cc1	-13	47	nt	0	2	1
C=CCN1Cc2ccccc2[C@H]2OC(c3ccc(OCCCO)cc3)=N[C@@]2(CCC(=O)OC(C)(C)C)C1=O	nt	nt	-1	nt	nt	nt
CN(CCO)C(=O)c1ccc(-c2nn(C)c(=O)c3ccccc23)cc1	6	nt	3	2	0	-3
CCn1c(C)nc2cc(C(=O)N/N=C/c3cccc(O)c3O)ccc21	-7	99*	0	-7	1	1
Cc1ccnc(NC(=O)CCCOc2cc(=O)n(C)c3ccccc23)c1	0	-5	0	26*!	0	nt
Cc1oc(-c2ccccc2Cl)nc1CS(=O)CC(=O)NC1CC1 (centres undefined)	4	99*	2	-1	-4	6
CC(C)C#Cc1cnc2c(c1)C(=O)N([C@@H](C)CO)C[C@@H](C)[C@@H](CN(C)C(=O)Nc1cccc(F)c1)O2	nt	nt	-2	nt	nt	nt
c1ccc(COc2ccc(OCCN3CCCCC3)cc2)cc1	445*	-6	-2	-2	1	3
O=C(O)/C=C/C(=O)c1c(-c2ccccc2)[nH]c2ccccc12	2	98*	10	-5	0	10
O=C(Cn1c(=O)c2sccc2n(Cc2ccc([N+](=O)[O-])cc2)c1=O)NCCc1ccccc1	2	-4	nt	-1	0	0
Cc1ccc(NC(=O)CSCc2cc(=O)n3nc(C4CC4)sc3n2)cc1	-1	99*	1	1	-1	-2
CCOc1ccc(S(=O)(=O)Nc2ccc3c(c2)c2c(n3S(=O)(=O)c3ccc(OCC)cc3)CCCC2=O)cc1	877*	-1	nt	nt	nt	-1
CS/C(=C\[N+](=O)[O-])Nc1ccc(F)cc1	-2	20	nt	4	-3	-2
Oc1cccc(/C=N/Nc2cc(N3CCCC3)nc(N3CCCC3)n2)c1	1	-17	nt	13	0	13
CCOc1cc(/C=C2\NC(=O)NC2=O)cc([N+](=O)[O-])c1O	-2	88*	3	-2	-1	4
CC(C)c1ccc(/C=c2\sc3nc(-c4ccncc4)nn3c2=O)cc1	18	87*	nt	3	-2	-2
O=C(C1CCC(=O)N1Cc1ccccc1Cl)N1CCN(c2ccc(F)cc2)CC1 (centres undefined)	nt	97*	nt	5	-1	8
C[C@@H]1CCCCO[C@H](CN(C)Cc2ccc3c(c2)OCO3)[C@H](C)CN([C@H](C)CO)C(=O)c2cc(NS(=O)(=O)c3ccccc3)ccc2O1	nt	nt	0	nt	nt	nt
